# Compound activity as filed in PubChem BioAssay.
# HSF1 inh: HSF1 inhibition | NIH3T3-HGL HSE-luciferase, MG132-induced, luminescence 8 h; hits give low values | activity change, negative = inhibition, % at 7.5 µM (by protocol) | hit rate 0.77% among 300,000;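 active = more than half of replicate wells show activity change below -50%, luminescence cut by over half; inconclusive = some wells, but at most half, below -50%; inactive = no replicate well below -50%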;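 also: luciferase reports HSF-1 transcriptional activity via heat shock element; 0% = median of DMSO wells and -100% = zero luminescence signal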
# Wnt bcat act: activates Wnt/beta-catenin signaling in a reporter cell assay; activator, plate reader; activation, % at 9.35 µM; hit rate 1.2% among 300,000; in the data active = activation above about 30%, passing the limit was not always enough; inconclusive = no clear call, values can overlap the other calls;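 also: 0% = neutral control wells and 100% = positive control wells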
# HSF-1 act: increases HSF-1 driven luciferase reporter signal; NIH3T3-HGL HSF-1 luciferase reporter, MG132, 8 h; 100% = twice DMSO control signal; activation, % at 9 µM; hit rate 1.7% among 300,000; AID 504408;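 active = mean replicate activation of at least 50% with a set share of replicates each reaching 50%; inconclusive = only one of those two conditions met; inactive = mean below 50% and too few replicates reaching it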;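 also: 0% = median of the neutral control wells and 100% = twice that signal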
# MITF TRPM1 HTS: MITF TRPM1 promoter activation in melanoma cells; SK-MEL-5 TRPM1-promoter luciferase, 24 h; % of positive control, neutral wells = 0; activation, % at 12.5 µM; hit rate 0.75% among 300,000; AID 588334;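 active = mean activation of at least 80% with every replicate also reaching 80%; inconclusive = mean reaches 80% but some replicate falls short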;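 also: 0% = neutral control wells and 100% = parthenolide positive control wells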
# esBAF inh: blocks esBAF chromatin remodeling in mouse ES cells; Bmi1-luciferase knock-in reporter, 24 h; 100% = twice the neutral-well signal; reporter increase, % at 12.5 µM; hit rate 2% among 350,000; in the data active = activation above about 40%; inconclusive = no clear call, values can overlap the other calls;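 also: 0% = median of the plate's neutral control wells and 100% = double that signal; a rise in the Bmi1 reporter signal indicates esBAF inhibition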
# * hit, by the source's call; ? = inconclusive; nt = no result given. This is a sample that favours compounds with a hit; in the whole collection about 3.8% have one here.
SMILES,HSF1 inh,Wnt bcat act,HSF-1 act,MITF TRPM1 HTS,esBAF inh
O=C(Nc1ccc(Br)cn1)c1cccc(C(=O)Nc2ccc(Br)cn2)c1,0.1,-1.1,1.3,-16.9,-8.4
O=C(CSc1nc2ccc(Cl)cc2[nH]1)c1cccs1,17.3,36.8*,8.2,54.0,?
CC(C)c1nnc(NC(=O)COc2ccccc2[N+](=O)[O-])s1,5.6,21.1,9.8,nt,nt
COc1ccccc1NC(=O)c1ccc(-c2ccccc2[N+](=O)[O-])o1,14.0,7.5,27.5,94.4*,nt
O=C(Nc1cccc(Cl)c1)N1CCN(Cc2ccccc2)CC1,3.4,6.7,24.8,?,73.7*
COc1ccccc1NC(=O)N1C[C@@H](C)[C@H](OC)CN(C)C(=O)c2ccc(NC(=O)c3ccccn3)cc2OC[C@H]1C,nt,nt,nt,nt,5.0
Cc1nc(-c2ccccc2Cl)sc1C(=O)/C=C/N(C)C,nt,7.4,nt,57.2,59.0*
O=C(O)c1ccccc1SCc1cn2ccccc2n1,-13.1,-1.8,3.8,-3.8,nt
C[C@@H]1CN([C@H](C)CO)C(=O)c2cc(NS(C)(=O)=O)ccc2O[C@@H](C)CCCCO[C@@H]1CN(C)S(=O)(=O)c1cn(C)cn1,nt,nt,nt,nt,-0.9
CCC(=O)Nc1ccc2c(c1)OC[C@H](C)N(C(=O)c1cnccn1)C[C@H](C)[C@H](OC)CN(C)C2=O,nt,nt,nt,nt,0.0
CC(=O)c1ccc(OCc2cc(C(=O)NC(C)CCn3cccn3)no2)cc1 (configuration not stated),25.6,14.2,28.4,78.1,70.6*
Cc1nnc(NC(=O)c2cccc(NC(=O)C(C)C)c2)s1,-2.4,nt,5.0,6.3,5.3
CO[C@H]1CN(C)C(=O)c2ccc(NC(=O)C3CC3)cc2OC[C@H](C)N(CC2CC2)C[C@H]1C,nt,nt,nt,nt,1.2
O=[N+]([O-])c1ccc(/C=C2\CCC(C3=CCCC3)=C2N2CCOCC2)cc1,39.1,2.3,60.8*,33.3,nt
c1ccc(-c2cc(CSc3nc4ccccc4[nH]3)on2)cc1,41.3,nt,60.9*,-10.5,11.6
CCCCOC(=O)c1ccc(OC(=O)c2cccnc2)cc1,9.4,nt,13.5,9.4,23.2
O=C(Nc1nc(-c2ccc(F)cc2)cs1)C1CCCO1 (configuration not stated),10.9,44.7*,28.9,85.1*,nt
CCC(=O)N1CCN(c2ccc(NC(=O)COc3ccc(CC)cc3)cc2)CC1,27.0,-3.3,67.2*,-13.8,-0.1
O=C(CCC(=O)c1ccccc1)Nc1cccnc1,-6.1,nt,44.1,-14.2,-3.2
CCn1c(COc2ccc(C)cc2)nc2ccccc21,46.8,?,80.9*,57.7,nt
CC(C)(C)C(=O)N/C(N)=N/c1nc2ccccc2o1,14.7,65.4*,52.4*,?,14.8
COc1cc(NC(=O)c2cc3cccc(OC)c3o2)cc(C(=O)Nc2cccc(C(F)(F)F)c2)c1,-67.4*,-14.3,-74.0,-49.0,2.8
CC(=O)NCCC(=O)Nc1nc(-c2c[nH]c3ccccc23)cs1,-1.1,0.3,4.2,-7.0,1.8
C[C@@H]1CN([C@@H](C)CO)C(=O)c2cccc(NC(=O)c3cnccn3)c2O[C@@H]1CN(C)CC1CCCCC1,nt,nt,nt,nt,-3.3
CCNC(=O)C[C@@H]1CC[C@H]2[C@H](COc3ccc(NC(=O)c4cccs4)cc3C(=O)N2C)O1,nt,nt,nt,nt,3.3
SMILES,HSF1 inh,Wnt bcat act,HSF-1 act,MITF TRPM1 HTS,esBAF inh
CC(=O)Nc1cc(C(=O)OCC(=O)c2ccc(C)cc2)ccc1C,27.9,?,19.3,63.8,77.7*
CN(C)CCCNC(=O)C[C@@H]1CC[C@@H]2[C@H](COC[C@H](O)CN2S(=O)(=O)c2ccc(Cl)cc2)O1,nt,nt,nt,nt,3.6
COCCNC(=O)C[C@@H]1CC[C@H](NC(=O)NC2CCCC2)[C@H](CO)O1,nt,nt,nt,nt,-1.7
O=C(Nc1ccc(F)cc1F)c1ccc2nc(N3CCOCC3)sc2c1,-1.7,3.0,-4.3,nt,41.7*
Cc1occc1C(=O)Nc1cccc2ccccc12,57.2,?,72.5*,43.7,nt
C=CCc1ccc(OC(=O)NC2CCCCC2)c(OC)c1,1.2,13.1,28.4,58.5,51.4*
COc1ccc(CCNC(=O)c2ccc3ccccc3n2)cc1OC,-6.6,-3.1,5.0,-1.7,-5.4
CCC(=O)N1C[C@H](C)[C@H](OC)CN(C)C(=O)c2ccc(NC(=O)c3ccc(F)cc3)cc2OC[C@@H]1C,nt,nt,nt,nt,4.0
O=C(O)c1ccc(-c2nc3ccccc3[nH]2)cc1,5.1,-0.8,36.9,-16.2,nt
COC(=O)C[C@H]1CC[C@H](NS(=O)(=O)c2ccc(OC)cc2)[C@@H](CO)O1,nt,nt,nt,nt,-3.5
CCOc1ncccc1C(=O)Nc1ccc2c(c1)OCO2,-1.2,3.0,-1.9,3.8,nt
O=C(NCCc1c[nH]c2ccccc12)c1ccccc1,1.6,-1.1,12.8,11.9,30.3
COC(=O)c1ccc(/C=C(\C#N)c2ccccn2)cc1,42.7,10.4,85.7*,107.4*,101.7*
O=[N+]([O-])c1ccc2c(c1)nc1n2CCCCC1,6.8,-3.0,19.8,15.8,nt
CC=Cc1ccc2n(c1=O)C[C@H]1[C@H](CO)[C@@H](C(=O)NCCC)N(CC3CCCC3)[C@@H]21 (mixture of isomers),nt,nt,nt,nt,2.2
COc1cnn(-c2ccccc2)c(=O)c1OC,-5.8,50.1*,-4.8,nt,nt
O=C(N/N=C/c1ccc(O)cc1)c1[nH]c2ccc(Br)cc2c1-c1ccccc1,-58.1*,-34.4,-68.7,-63.4,nt
CCc1nc(C)cn1S(=O)(=O)c1ccc(Br)cc1,-5.8,50.6*,3.0,-4.7,-3.2
CC(C)[C@@H](C)NC(=O)N(C)C[C@H]1OCc2ccccc2-c2c(n(C)c3ccccc23)C(=O)N([C@@H](C)CO)C[C@@H]1C,nt,nt,nt,nt,3.2
COc1ccccc1OCc1ccc(C(=O)Nc2ccccc2)cc1,nt,28.6,nt,69.9,78.6*
C[C@@H]1CN([C@H](C)CO)C(=O)Cc2cc(NC(=O)CCN3CCOCC3)ccc2O[C@@H]1CN(C)Cc1ccc(-c2ccccc2)cc1,nt,nt,nt,nt,-0.5
COc1cccc2sc(Nc3nnc(-c4cccs4)o3)nc12,205.5,59.3*,300.6*,nt,-14.1
N#C[C@H]1[C@@H](c2ccc(-c3ccccc3F)cc2)[C@@H](CO)N1C(=O)c1ccccn1,nt,nt,nt,nt,0.9
O=C(c1cc2cc3ccc(Cl)cc3nc2o1)N1CCCCCC1,21.3,nt,26.0,101.9*,31.8
CCOc1cccc(C2C(C(=O)c3ccc(C)o3)=C(O)C(=O)N2c2nnc(C)s2)c1 (configuration not stated),nt,0.6,nt,21.1,-0.3
Cc1[nH]c2ccc(C(=O)OCCN(C)C)cc2c1C,1.0,-1.3,0.9,27.8,9.4
COc1cccc2cc(C(C)=O)oc12,5.2,0.8,3.8,-2.0,-1.9
COC(=O)C[C@@H]1CC[C@@H]2[C@H](COc3ccc(NC(=O)c4cscn4)cc3C(=O)N2C)O1,nt,nt,nt,nt,-0.2
CCC(=O)N(C)C[C@@H]1Oc2cc(C#CC3(O)CCCC3)ccc2S(=O)(=O)N([C@@H](C)CO)C[C@H]1C,nt,nt,nt,nt,-3.3
O=C(CSc1ncnc2c1nnn2Cc1ccc(F)cc1)NCC1CCCO1 (configuration not stated),43.9,-0.8,62.6*,-8.9,nt
